Assay results reported in PubChem BioAssay AID602370 (National Center for Advancing Translational Sciences (NCATS), 2012).
This is one part of the list. Records with an inconclusive call do not appear. Active and inactive are the calls of the source. Calls come from the whole dose curve; as a rule, active = well fitted inhibition curve with a large enough effect; inconclusive = small, poorly fitted or top-dose-only effect; inactive = no such curve, though single readings can be large or run the other way.

Target: 4'-phosphopantetheinyl transferase Sfp (Bacillus subtilis (strain 168)) (UniProt P39135)
Assay: qHTS Assay for Inhibitors of Bacillus subtilis Sfp phosphopantetheinyl transferase (PPTase): SAR Round 2
Conditions: purified Sfp enzyme, PPTase activity
Text: The covalent attachment of a phosphopantetheinyl (4'-PP) arm to a variety of synthases and other proteins is a key posttranslational protein modification. The 4'-PP is installed on the proteins post-translationally from coenzyme A (CoA) on a conserved serine residue by action of phosphopantetheinyl transferase (PPTase) enzymes. Phosphopantetheinylation is essential for synthase activity, and removal of the PPTase gene precludes natural product synthesis in microorganisms, or in the case of fatty acid biosynthesis, renders the organism unviable. PPTase enzymes belong to a distinct structural superfamily. Within bacteria, these enzymes are grouped into two classes based upon primary structure, the AcpS-Type and Sfp-Type PPTases.
Sfp-type PPTases, corresponding to an activator of surfactin production in Bacillus subtilis, are responsible for modifying type I polyketide and nonribosomal peptide synthases of prokaryotes. Sfp-type PPTases are responsible for the activation of a variety of pathogen-associated virulence factors. Among these compounds are toxins such as mycolactone from Mycobacterium ulcerans, siderophores such as vibriobactin from Vibrio cholerae or mycobactin from Mycobacterium tuberculosis, as well as the mycolic acids which form the waxy cell wall of Mycobacteria. The biosyntheses of these natural products are considered attractive targets for drug design.
In search of small molecule Sfp-PPTase inhibitors, a fluorescence quenching assay was developed for detection of Bacillus subtilis Sfp-PPTase enzymatic activity in a miniaturized high-throughput format. The consensus ybbr acceptor peptide […] was N-terminally labeled with Black Hole Quencher-2 (BHQ-2) and used in combination with rhodamine-labeled coenzyme A as a co-substrate.
Inhibition of Sfp-PPTase was detected by recording the fluorescence intensity change over a 30-minute reaction period at a 525 nm excitation and 598 nm emission. Reagents were supplied by Michael Burkart and Timothy Foley, University of California at San Diego.
NIH Chemical Genomics Center [NCGC]
NIH Molecular Libraries Probe Centers Network [MLPCN]
Assay Submitter (PI): Michale Burkart, University of California, San Diego
Assay Buffer: 50 mM Hepes-Na pH 7.6, 10 mM MgCl2, 0.01% Nonidet P-40, and 0.01% BSA.
3 uL of Sfp-PPTase enzyme (final concentration 15 nM) and 1 uL of substrate mixture (final concentration for rhodamine-CoA and BHQ-2-YbbR 5 uM and 12.5 uM, respectively) dispensed in columns 1, 2, 5 - 48. Columns 1 and 2 used to generate neutral control (uninhibited reaction)
Three uL of reagents, consisting of buffer (in columns 3 and 4 as negative control) and Sfp-PPTase (in columns 1, 2, 5 - 48) were dispensed into 1,536-well Greiner black solid bottom plate. Compounds (23 nL) were transferred via Kalypsys pintool equipped with 1,536-pin array. The plate was incubated for 15 min at room temperature, followed by the addition of 1 uL substrate to start the reaction. The plate was then centrifuged at 1000 rpm for 15 seconds, and the fluorescence intensity recorded on a ViewLux High-throughput CCD imager (Perkin-Elmer) using standard BODIPY optics (525 nm excitation and 598 nm emission). The plate was then incubated for 30 minutes, and a second read on the ViewLux was performed. The fluorescence intensity difference over the 30-minute period was used to calculate the respective reaction rate for each well.

Potency, active:
Cc1cc(C)nc(NC(=S)N2CCN(c3cccc(C#N)c3)CC2)c1 1.62 µM
COc1cccc(NC(=S)N2CCN(c3ccccc3C(F)(F)F)CC2)n1 3.24 µM
COc1ccnc(NC(=S)N2CCN(c3ncc(C(F)(F)F)cc3Cl)CC2)c1 0.29 µM
Cc1cc(C)nc(NC(=S)N2CCN(c3ccc(Cl)cc3C(F)(F)F)CC2)c1 0.58 µM
Cc1cc(C)nc(NC(=S)N2CCN(c3cccc(C(F)(F)F)c3)CC2)c1 0.51 µM
Cc1ccc(N2CCN(C(=S)Nc3cc(C)ccn3)CC2)cc1 5.13 µM
Cc1cc(C)nc(NC(=S)N2CCN(c3ccc(Cl)cc3F)CC2)c1 0.91 µM
Cc1cc(C)nc(NC(=S)N2CCN(c3ccc4nonc4c3)CC2)c1 6.46 µM
